# The full list was thinned out, with hits kept by preference.
# NOMO-1 viab: STK33 inhibitor candidate reducing NOMO-1 cell viability | NOMO-1 AML viability, CellTiter-Glo luminescence, 72 h | 37,000 compounds, 7.5% hits | inhibition, % (no concentration beside the values); in the data active = inhibition above about 80%; inconclusive = no clear call, values can overlap the other calls
# PD-1 reversal: activators reversing PD-1 mediated T-cell inhibition; primary human CD4 T cells, PD-L1 beads, CellTiter-Glo 96 h; activation, % (no concentration beside the values); 29,000 tested, under 10 active; call rule not given here;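 also: 0% = median vehicle wells and 100% = positive control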
# STK33 kin inh: blocks human STK33 kinase activity. Q9BYT3. ADP-Glo luminescence, MBP substrate. inhibition, % at 12.5 µM. 27,000 compounds, 0.44% hits; in the data active = inhibition above about 20%; inconclusive = no clear call, values can overlap the other calls
# Target sequence (Q9BYT3 whole entry, looked up): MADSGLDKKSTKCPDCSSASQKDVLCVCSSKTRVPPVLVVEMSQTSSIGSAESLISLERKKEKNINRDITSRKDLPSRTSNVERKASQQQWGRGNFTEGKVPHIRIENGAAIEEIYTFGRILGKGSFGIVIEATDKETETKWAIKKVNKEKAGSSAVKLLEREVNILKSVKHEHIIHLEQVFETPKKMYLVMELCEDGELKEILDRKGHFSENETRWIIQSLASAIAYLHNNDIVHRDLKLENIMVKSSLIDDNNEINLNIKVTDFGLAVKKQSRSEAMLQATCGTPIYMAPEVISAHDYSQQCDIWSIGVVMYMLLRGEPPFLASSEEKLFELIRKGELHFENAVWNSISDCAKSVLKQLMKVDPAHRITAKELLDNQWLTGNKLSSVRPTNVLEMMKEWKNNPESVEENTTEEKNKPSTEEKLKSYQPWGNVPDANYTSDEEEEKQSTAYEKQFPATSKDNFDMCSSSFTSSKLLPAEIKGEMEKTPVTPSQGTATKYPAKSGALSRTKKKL
# Active calls of the source: *; ? = inconclusive; . = no result shown; ! = not confirmed by another sample.
SMILES,NOMO-1 viab,PD-1 reversal,STK33 kin inh
C[C@H](CO)N1C[C@H](C)[C@H](CN(C)C(=O)Nc2ccc3c(c2)OCO3)Oc2c(NC(=O)Nc3ccc(C(F)(F)F)cc3)cccc2C1=O,115*,-3,.
O=[N+]([O-])c1ccccc1S(=O)(=O)Nc1nccs1,31,.,4
C[C@H](CO)N1C[C@H](C)[C@H](CN(C)Cc2ccccc2)Oc2ccc(NC(=O)Nc3cccc4ccccc34)cc2CC1=O,18,1,0
CCN(CC)C(=O)c1sc(NC(=S)Nc2nc(C)cc(C)n2)c(C(=O)OC)c1C,44,.,-4
CC(C)(C)C1CCc2c(sc(NC(=O)COc3ccc(Cl)cc3)c2C(N)=O)C1 (stereo not drawn),89*,.,-1
CC(=O)N[C@H]1[C@H](O[C@H]2CC[C@@]3(C)C(CC[C@]4(C)C3CC=C3[C@@H]5CC(C)(C)CC[C@]5(C(=O)OC5OCC(O)C(O)C5O)C(O)C[C@]34C)C2(C)C)O[C@H](COC2OCC(O)C(OC3OCC(O)C(O)C3O)C2O)[C@@H](O[C@@H]2O[C@@H](C)[C@H](O)[C@@H](O)[C@H]2O[C@@H]2O[C@@H](C)[C@H](O)[C@@H](O)[C@H]2O)[C@@H]1O (stereo partly drawn),52,-8,0
COc1ccc(NC(=O)C(=O)NCCCO)c(OC)c1,-32,.,-6
Cc1ccc(-c2nc3cc(NC(=O)COc4ccccc4Cl)ccc3o2)c(C)c1,68,.,6
C=C1C(=O)O[C@H]2C[C@H](C)[C@@H]3CC(=O)C(C)=C3C[C@H]12,117*,-9,1
COC(=O)c1ccccc1NC(=O)COc1ccc([N+](=O)[O-])c(C)c1,4,2,2
N#Cc1ccccc1CSc1nnc(N)n1-c1ccccc1,17,1,-5
Cc1cc(C(F)(F)F)nn1CCCNC(=O)c1cc(-c2cccnc2)nc2ccc(Cl)cc12,8,.,0
Cc1noc(C)c1NC(=O)Nc1ccc2c(c1)C(=O)N([C@H](C)CO)C[C@H](C)[C@@H](CN(C)S(=O)(=O)c1c(C)noc1C)OCCCC[C@@H](C)O2,-3,3,0
CCCc1nnc(NC(=O)c2nc(SC)ncc2Cl)s1,-3,.,1
C[C@@H]1CN([C@H](C)CO)C(=O)c2cccc(NS(=O)(=O)c3ccccc3)c2O[C@@H]1CN(C)Cc1ccc(C(=O)Nc2ccccc2N)cc1,128*,-1,.
Cc1ccc2nc(-c3ccc(NC(=O)CSc4nncn4C)cc3)sc2c1,7,1,3
COC(=O)c1ccc(COc2ccc3c(C)cc(=O)oc3c2)o1,48,2,-5
COc1ccc(NC(=O)Nc2ccc3c(c2)C(=O)N([C@@H](C)CO)C[C@H](C)[C@H](CN(C)Cc2ccc(C(F)(F)F)cc2)O3)cc1,24,-1,2
COc1ccc(CCN2CCC(Nc3nc4ccccc4n3Cc3ccc(F)cc3)CC2)cc1,114*,1,-1
COC(=O)c1cc(Br)ccc1NC(=O)COc1ccc(Cl)cc1C,15,-8,1
CO[C@H]1C[C@@H]2CC[C@@H](C)[C@@](O)(O2)C(=O)C(=O)N2CCCC[C@H]2C(=O)O[C@H](C(C)CC2CC[C@@H](O)[C@H](OC)C2)CC(=O)[C@H](C)/C=C(\C)[C@@H](O)[C@@H](OC)C(=O)[C@H](C)C[C@H](C)/C=C/C=C/C=C\1C (stereo partly drawn),40,-5,-2
COc1ccc(/C=C/c2cc(OC)cc3c2CCC(C)(C)O3)cc1,44,-1,-2
FC(F)(F)c1cccc(NC(=S)Nc2cccnc2N2CCC(C(F)(F)F)CC2)c1,?,-3,-3
Cc1nnc(Nc2ccc(OCC(=O)N3CCN(c4ccccc4)CC3)cc2)c2ccccc12,88*,2,0
COc1ccccc1-c1cc(-c2ccccc2)nc(SCC(N)=O)c1C#N,39,.,7
SMILES,NOMO-1 viab,PD-1 reversal,STK33 kin inh
COc1ccc(-c2nn(-c3ccccc3)cc2C(=O)NCC(=O)c2ccccc2)cc1OC,5,.,0
C[C@H](CO)N1C[C@H](C)[C@H](CN(C)Cc2ccc(C(=O)Nc3ccccc3N)cc2)Oc2ccc(NC(=O)Nc3ccc(C(F)(F)F)cc3)cc2CC1=O,140*,-3,.
CC(=O)C1C(=O)C2C3c4c[nH]c5cccc(c45)CC3C(C)(C)N2C1=O (stereo not drawn),10,.,-1
COc1cc(-c2oc3cc(O)cc(O)c3c(=O)c2O[C@@H]2O[C@H](CO)[C@@H](O)[C@H](O)[C@H]2O)ccc1O[C@@H]1O[C@H](CO)[C@@H](O)[C@H](O)[C@H]1O,-3,1,-7
COC(=O)c1cccc(COC(=O)c2cc(=O)[nH]c3ccccc23)c1,15,.,1
COc1ccc(NC(=O)N(C)C[C@H]2Oc3c(NC(=O)Nc4ccc(C(F)(F)F)cc4)cccc3C(=O)N([C@@H](C)CO)C[C@H]2C)cc1,88*,-2,.
COc1ccc(-n2c(CCn3c4ccccc4c4ccccc43)n[nH]c2=S)cc1,-2,-5,-1
C[C@H](CO)N1C[C@H](C)[C@H](CN(C)Cc2ccc(-c3ccccc3)cc2)Oc2ccc(NS(=O)(=O)c3ccc(Cl)cc3)cc2C1=O,114*,0,.
C[C@@H]1CN([C@H](C)CO)C(=O)c2cccc(NC(=O)Nc3ccc(C(F)(F)F)cc3)c2O[C@@H]1CN(C)CC1CCCCC1,58,-5,.
O=S(=O)(NCC1CCN(Cc2cccc(OCCO)c2)CC1)c1ccc(Cl)c(Cl)c1,.,.,2
COC(=O)c1cc(O)c(C(=O)c2c(O)cccc2C(=O)O)c(O)c1,6,0,94*
Cc1cc(I)cc(C)c1NC(=O)CSc1nnnn1-c1ccccc1,6,1,0
COc1ccc(CN(C)C[C@@H]2Oc3c(NC(=O)C4CCCCC4)cccc3C(=O)N([C@@H](C)CO)C[C@H]2C)cc1,98*,-7,.
COc1ccc(Br)cc1COC(=O)C1c2ccccc2Oc2ccccc21,13,1,.
C[C@@H]1CN([C@@H](C)CO)C(=O)c2cccc(NC(=O)Nc3ccc(C(F)(F)F)cc3)c2O[C@H]1CN(C)C(=O)Nc1cccc2ccccc12,106*,-4,.
C[C@@H]1CN([C@@H](C)CO)C(=O)c2cccc(NC(=O)Nc3ccc4c(c3)OCO4)c2O[C@H]1CN(C)Cc1ccc(Cl)c(Cl)c1,102*,-7,.
COc1ccc(-c2cc(=O)c3c(O)c(OC)c(O)c(OC)c3o2)cc1,1,0,12
COc1ccc(C(=O)NC(c2ccc(OC)c(OC)c2)c2cc(Cl)c3cccnc3c2O)cc1 (stereo not drawn),122*,-13,5
COc1ccc(C)cc1NC(=O)CN(c1ccc(Br)c(C)c1)S(C)(=O)=O,9,-1,0
Cc1cc(C)c(N=C(NN)N(C)C)cc1C,40,2,-2
OC(CN1CCNCC1)Cn1c2ccc(Br)cc2c2cc(Br)ccc21 (stereo not drawn),121*,-12,2
COc1cc(OC)c(C(O)C(C)O)cc1OC (stereo not drawn),90*,2,-1
COc1ccc(-c2coc3cc(O)ccc3c2=O)c(OC)c1O,9,.,1
C[C@H]1CN([C@@H](C)CO)C(=O)Cc2cc(NC(=O)Nc3cccc4ccccc34)ccc2O[C@H]1CN(C)Cc1ccc(C(F)(F)F)cc1,106*,-2,5
c1ccc(-c2oc3ncnc(NCCN4CCOCC4)c3c2-c2ccccc2)cc1,39,-4,3
CCOC(=O)c1c(NC(=O)c2ccc(NS(C)(=O)=O)cc2)sc2c1CCCC2,6,0,5
C[C@@H]1CN([C@@H](C)CO)C(=O)c2cc(NC(=O)Nc3cccc4ccccc34)ccc2O[C@H]1CN(C)Cc1ccc2c(c1)OCO2,28,1,-1

# Screening results (PubChem BioAssay)
